High-throughput results: PubChem BioAssay, National Center for Advancing Translational Sciences (NCATS)
NS1 function inh – influenza NS1 inhibition; Potency, µM (doses to about 46.1 µM), for the others: top-dose activity, positive = more growth; actives 0.4% (n = 270,000); AID 2326; also: potency is read from the fitted curve at half-maximal effect; actives are rising curves; nearly all actives have a fitted effect of over 50% in size
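Compounds were scored for reversing the slow growth caused by influenza A NS1 in S. cerevisiae, measured by optical density at 600 nm. Assay medium contained 2% galactose at pH 6.0; NS1-free yeast of the same strain were the positive control.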
SARS PLpro yeast – blocks SARS-CoV papain-like protease in a yeast assay; Potency, µM (doses to about 32.9 µM), without a hit: at the highest dose activity, positive = growth rescue, usual class: activators; S. cerevisiae expressing SARS-CoV PLpro, growth rescue; actives 0.19% (n = 330,000); also: potency is read from the fitted curve at half-maximal effect; 0% is about no effect; nearly all actives have a fitted effect of over 55% in size
Shiga toxin inh – inhibitors of Shiga toxin in Vero cells; Vero cells, Shiga toxin protein synthesis inhibition reporter; inhibition, % at 38.7 µM; actives 9.2% (n = 290,000); AID 2315; in the data active = inhibition mostly above about 28%, no sharp cut-off; inactive = mostly below about 43%; also: 0% is about no effect
Cycloheximide cs – counter-screen hit for Shiga toxin inhibitors, cycloheximide. cell reporter, cycloheximide protein synthesis inhibition counterscreen. max response, %. actives 12% (n = 300,000); in the data active = max response mostly above about 13%, no sharp cut-off; inactive = mostly below about 14%; also: read at 38.3 µM for the half of the compounds with a filed dose; 0% is about no effect
The depositor's hits bear a star; ? = inconclusive; · = no result given; + = active, no number. Rows were chosen to be rich in hits. Some 12% of all compounds tested hit in one or more screens of this group. Unless noted, calls follow the shape of the full dose curve.

SMILES	NS1 function inh	SARS PLpro yeast	Shiga toxin inh	Cycloheximide cs
O=C(O)c1cc(/C=C/c2ccc(N3CCOCC3)c([N+](=O)[O-])c2)nc2ccccc12	?	0%	-9	-4
CCN(CC(=O)NC1CCS(=O)(=O)C1)C(=O)/C=C/c1cccs1 (stereo not drawn)	·	-1%	-3	1
Cc1ccc(N2CCN(/N=C/c3sccc3C)CC2)cc1	6%	-4%	10	12*
COc1ccccc1N1CCN(C(=O)CSc2nc3ccccc3c(=O)n2CC2CCCO2)CC1 (stereo not drawn)	-5%	2%	-15	-5
Cc1ccc(C)c(C(=O)COC(=O)CCCC(=O)Nc2cc(C(F)(F)F)ccc2Cl)c1	2%	20%	11	9
Cc1cc(C(=O)Nc2cccc(O)c2)co1	1%	3%	74	32*
COc1cc(OC)cc(C(=O)N/N=C(\C)CC(=O)Nc2ccccn2)c1	-7%	-3%	17	2
O=[N+]([O-])c1cccc(-c2ccc(CN3CCCCC3)o2)c1	2%	1%	·	3
CN(C)S(=O)(=O)c1cccc(NC(=O)c2cc(=O)[nH]c3ccccc23)c1	5%	-1%	-10	3
CC(=O)c1cccc(NC(=S)Nc2ccc(F)cc2)c1	0%	-1%	19	13*
CC(C)c1nc2oc3c(N4CCNCC4)ncnc3c2c2c1CCC2	3.2µM*	·	·	·
COc1ccc(/C=N/n2nnnc2N)c(OC)c1	-2%	-2%	28*	23*
COc1ccc(/C=N/NC(=O)CSCC(=O)Nc2ccccc2)cc1	-3%	0%	30	11
N#Cc1ccc(CN2CCN(C(=O)c3ccc(S(=O)(=O)N4CCCCCC4)cc3)CC2)cc1	·	17%	·	·
CC(=O)c1ccc(N2CCN(S(=O)(=O)c3ccc4c(c3)NC(=O)CO4)CC2)cc1	-1%	-7%	-6	-9
O=C(Nc1ccc(S(=O)(=O)NCc2ccco2)cc1)c1ccc(F)cc1	1%	1%	46*	28*
O=C(CSc1nc2ccccc2s1)Nc1cc(S(=O)(=O)N2CCOCC2)ccc1O	2%	13µM*	17	20*
Cc1nc2ccc(NC(=O)CS(=O)(=O)c3ccccc3)cc2s1	·	8%	·	·
COc1ccc(NC(=O)/C(C#N)=C\c2ccc(-c3cccc(C(=O)O)c3C)o2)cc1	2%	-1%	35*	21*
O=C(O)C(CO)(c1ccccc1)c1ccccc1	1%	0%	-5	0
O=C(C[n+]1cccc(Br)c1)c1ccc(-c2ccccc2)cc1	-1%	-3%	34	22*
CCOc1ccc(NC(=O)Nc2ccon2)cc1	-17%	-7%	58*	39*
Cc1ccc(N=c2c([N+](=O)[O-])nn(-c3ccc(Cl)cc3)n2O)cc1C	-5%	-3%	26	18
COc1ccccc1C(=O)Nc1ccc(CN2CCCCC2)cc1	-5%	1%	10	11*
Cc1cc(C)n(CCc2nc(-c3ccc(F)cc3)cs2)n1	9%	28%	78*	36*
SMILES	NS1 function inh	SARS PLpro yeast	Shiga toxin inh	Cycloheximide cs
Cc1cc(NC(=O)COC(=O)Cn2c(C)csc2=O)ccc1Br	-6%	-3%	-9	13
N#CCC(=O)Nc1ccc(C(=O)OCC(=O)NC(=O)Nc2ccc3c(c2)OCCO3)cc1	·	1%	·	·
Cc1cccc(C(=O)OCC(=O)N(CC(C)C)c2c(N)n(Cc3ccccc3)c(=O)[nH]c2=O)c1O	·	5%	·	·
Oc1ccc(Br)cc1/C=N/NC(=S)NCCc1ccccc1	26%	-10%	1	-5
CC(C)c1ccc(NC(=O)C2CC2c2ccccc2)cc1 (stereo not drawn)	-30%	-4%	18	18*
COc1ccc(C2=CC(=O)OC3(CCCCC3)O2)cc1	-60%	-11%	18	6
Cc1ccc2oc(-c3ccccc3)nc2c1	-16%	-2%	70*	45*
CC(C)[C@H](NC(=O)OC(C)(C)C)C(=O)N/N=C/c1cccc2nccnc12	3%	8%	36	13
Nc1c(C(=O)NCC2CCCO2)sc2nc3c(c(-c4ccco4)c12)CC/C3=C\c1ccco1 (stereo not drawn)	?	20%	11	15
COc1ccc(NC(=O)CSc2nc(N)cc(=O)[nH]2)cc1S(=O)(=O)N1CCCCC1	·	0%	·	·
O=C(c1ccc([N+](=O)[O-])cc1)N1CCSC1c1cccc(Cl)c1 (stereo not drawn)	·	2%	8	1
Cc1nc2ccccn2c1C(=O)Nc1ccc2c(c1)OCCO2	0%	-11%	112*	45*
Cc1ccc(C2C(C(=O)c3cccs3)=C(O)C(=O)N2CCN2CCOCC2)o1 (stereo not drawn)	?	-2%	50*	24*
O=C(Oc1c(CN2CCOCC2)cc(Cl)c2cccnc12)c1cccs1	·	?	12	2
S=C(NCCc1ccccc1)NCCc1cnc[nH]1	19%	8%	·	16*
CC(=O)Nc1cccc(NC(=O)c2cccc3cccnc23)c1	-14%	-4%	32	19*
CCC1S/C(=N/N=C/c2ccco2)N(Cc2ccccc2C)C1=O (stereo not drawn)	-5%	-4%	38*	9
COCCNc1c(-c2cc3ccc(C)c(C)c3[nH]c2=O)nc2ccccn12	2%	-2%	63*	42*
COc1cccc(CNC(=O)Cn2ncn3cccc3c2=O)c1OC	3%	4%	26*	11*
CCOc1cc(/C=N/O)ccc1OCC(=O)Nc1cccc(C)c1	-11%	-11%	41*	31*
O=[N+]([O-])c1ccc(NCc2ccc3c(c2)OCO3)cc1	·	-2%	46	21*
CC(C)[C@H](NC(=O)OC(C)(C)C)C(=O)N1CCC(C(=O)N[C@@H](C)C(=O)Nc2ccc(F)cc2)CC1	0%	1%	33	-2
CCC1(c2ccc(F)cc2)NC(=O)N(CC(=O)N(CCC#N)c2ccccc2)C1=O (stereo not drawn)	4%	·	-4	-5
CC(=O)Oc1ccc(/C=C2/CCc3ccccc3C2=O)cc1	-53%	-5%	16	16*
CC(=NC1CCCCC1)c1ccccc1O	7%	·	·	·
SMILES	NS1 function inh	SARS PLpro yeast	Shiga toxin inh	Cycloheximide cs
O=C(Nc1ccc2c(c1)OCO2)N1CCN(Cc2ccco2)CC1	6%	-1%	12	13*
Cn1c(-c2nnn(-c3ccc(F)cc3)n2)cc2ccccc21	-4%	-1%	65*	55*
CC(C)Cc1nc2ccc(N)cc2[nH]1	3%	-2%	5	11
CN1/C(=C\C=Nc2ccccc2)C(C)(C)c2ccccc21	-32%	0%	-16	-2
O=C1c2cccc3c(O)ccc(c23)C(=O)N1c1ccc(Cl)cc1	17%	-3%	+	105*
CC(=O)Nc1cccc(-c2nc3ccccc3[nH]2)c1	·	4%	36	15
